Source: PubChem BioAssay (NCI)
The panel holds about 83,000 compounds, 20% with a hit somewhere; the sample as a whole holds those more often.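 Testing used 96-well plates and a 48-hour single-concentration exposure. Example: -40 means 40% of the starting cells died.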 The source made the active and inactive calls. How the source made its calls: active means growth percent below 10; inactive means the rest.

How the values were obtained:
Experiment in all cases: NCI-60 one-dose screen, 48 h (100 = growth as untreated, 0 = no growth, -100 = all killed)
Settings in all cases: 10 µM unless noted
[1] = test system: SK-MEL-2 melanoma
[2] = test system: EKVX NSCLC
[3] = test system: SN12C renal
[4] = test system: UO-31 renal
[5] = test system: TK-10 renal
[6] = test system: ACHN renal
[7] = test system: CAKI-1 renal
[8] = test system: A498 renal
[9] = test system: CCRF-CEM leukemia
[10] = test system: MOLT-4 leukemia
[11] = test system: SR leukemia
[12] = test system: RPMI-8226 leukemia
[13] = test system: OVCAR-8 ovarian
[14] = test system: OVCAR-5 ovarian
[15] = test system: OVCAR-4 ovarian
[16] = test system: SK-OV-3 ovarian
[17] = test system: IGROV1 ovarian
[18] = test system: OVCAR-3 ovarian
[19] = test system: HS 578T breast
[20] = test system: NCI/ADR-RES ovarian

Measured: growth

CCOC(=O)c1c(NC(=O)c2cccc(C(F)(F)F)c2)sc2c3c(ccc12)OCN(C)C3
active: [3] -66.2% | [6] -91.9% | [9] -39.5% | [10] -48.5% | [11] -41.7% | [12] -47.6% | [13] -41.6% | [14] -14% | [15] -44.2% | [17] -78.7% | [18] -44.7% | [20] -54.3%
inactive: [1] 98.8% | [2] 36.9% | [4] 31.8% | [5] 126% | [7] 44.8% | [8] 84.3% | [16] 75.7% | [19] 38.4%

NS(=O)(=O)c1nnc(/N=C/c2c(O)[nH]c3ccccc23)s1
inactive: [1] 114% | [2] 84.2% | [3] 101% | [4] 72.5% | [5] 142% | [6] 93.7% | [7] 86.5% | [8] 107% | [9] 106% | [10] 126% | [11] 98.3% | [12] 109% | [13] 99.9% | [14] 121% | [15] 98.5% | [16] 99.5% | [17] 76.5% | [18] 107% | [19] 102% | [20] 107%

COc1ccc(Cn2cc(C#N)c(N)c2C(C)=O)cc1
inactive: [1] 106% | [2] 104% | [3] 89.8% | [4] 95.9% | [5] 99.8% | [6] 103% | [7] 93.6% | [8] 83.9% | [9] 94.7% | [10] 101% | [11] 122% | [12] 105% | [13] 111% | [14] 106% | [15] 92.9% | [16] 105% | [17] 106% | [18] 108% | [19] 102% | [20] 104%

O=S(=O)(NCCCNc1nccc(-c2[nH]c(-c3ccccc3)nc2-c2ccc(F)c(O)c2)n1)c1ccc(C(F)(F)F)cc1
active: [9] 4.62% | [11] 1.01%
inactive: [1] 18.8% | [2] 69.7% | [3] 67.7% | [4] 91.4% | [5] 95.7% | [6] 58.7% | [7] 40.5% | [8] 28.3% | [10] 17.2% | [12] 16.2% | [13] 69.7% | [14] 136% | [15] 67.8% | [16] 78.4% | [17] 63.1% | [18] 33.6% | [19] 48.9% | [20] 89%

CCOP(=O)(OCC)OC[C@]12CC[C@@H](C)[C@H](C)C1C1=CC[C@@H]3[C@@]4(C)CCCNC(C)(C)[C@@H]4CC[C@@]3(C)[C@]1(C)CC2 (stereo partly specified)
active: [9] -33.3% | [10] -69.1% | [11] -57.7% | [12] -48.9% | [17] 0.926%
inactive: [1] 109% | [2] 36.8% | [3] 40.1% | [4] 21.1% | [5] 61.2% | [6] 34.4% | [7] 13% | [8] 66.3% | [13] 61.2% | [14] 70% | [15] 34.4% | [16] 72.7% | [18] 38.4% | [19] 47.8% | [20] 20.6%

CC(Nc1c(C#N)cnc2ccc(-c3cncc(-c4n[nH]c(=O)o4)c3)cc12)c1ccccc1 (stereo unspecified)
inactive: [3] 11% | [9] 19.6% | [12] 10.5% | [13] 18.1% | [14] 26% | [20] 67.7%
active: [1] -34% | [2] -12% | [4] 1.27% | [5] -23.8% | [6] 9.24% | [7] 4.01% | [8] -6.1% | [10] 8.04% | [11] 6.62% | [15] -5.14% | [16] 3.52% | [17] -20% | [18] 3.98% | [19] -22.2%

Cc1ccc(NC(=O)Nc2nc3ccc([N+](=O)[O-])cc3s2)cc1
active: [1] -15.2% | [2] 4.01% | [3] 3.41% | [4] 6.85% | [5] 4.02% | [6] 1.63% | [7] -23.2% | [8] -34.8% | [12] 2.09% | [15] -6.09% | [16] -12.4% | [18] -0.465% | [20] 2.65%
inactive: [9] 14.2% | [10] 17.2% | [11] 20.3% | [13] 12.8% | [14] 10.3% | [17] 16.8% | [19] 15.2%

Cc1ccc(S(=O)(=O)NCCCNc2nc(Nc3ccc(N4CCN(C)CC4)cc3)nc3ccsc23)cc1
active: [10] 9.91% | [11] 4.16% | [12] 6.57%
inactive: [1] 92.9% | [2] 78.8% | [3] 58.3% | [4] 50.7% | [5] 124% | [6] 11.7% | [7] 14.5% | [8] 56.2% | [9] 18.1% | [13] 40% | [14] 73.9% | [15] 23.7% | [16] 117% | [17] 57.1% | [18] 14.6% | [19] 44% | [20] 70.4%

CCOC(=O)c1ccc(NC2=CC(=O)C(C)=C(C)C2=O)cc1
active: [15] -63% | [18] 0.628%
inactive: [1] 96.1% | [2] 94.6% | [3] 93.8% | [4] 73.9% | [5] 137% | [6] 89.9% | [7] 69.3% | [8] 84.3% | [9] 54.4% | [10] 41.3% | [11] 50.3% | [12] 66.1% | [13] 83.7% | [14] 104% | [16] 92% | [17] 79.2% | [19] 94.1% | [20] 65.4%

CCN(CC)c1ccc(/C=N/NC(=O)c2ccc(NS(C)(=O)=O)cc2)c(O)c1
active: [9] 6.1% | [10] 9.84%
inactive: [1] 40.7% | [2] 15.6% | [3] 31.4% | [4] 13.1% | [5] 47.9% | [6] 15.9% | [7] 18.8% | [8] 18.9% | [11] 10.6% | [12] 15.8% | [13] 12% | [14] 46% | [15] 31.3% | [16] 34.2% | [17] 20.3% | [19] 55.7% | [20] 36.9%

CC(C)(O)c1cncc(-c2ccc3ncc(C#N)c(N4CCc5cc(F)c(Cl)cc54)c3c2)c1
inactive: [3] 17.1% | [5] 14.3% | [9] 20.5% | [11] 11.8% | [12] 13.5% | [13] 11.1% | [14] 16.7% | [20] 14.8%
active: [1] -5.06% | [2] -10.5% | [4] -2.66% | [6] 6.6% | [7] 0.608% | [8] -18.3% | [10] 5.17% | [15] -1.6% | [16] -22.1% | [17] -14.5% | [18] 9.12% | [19] -28%

Cc1ccccc1Nc1nc(SC(C)C)nc(-c2ccccc2)c1C#N
active: [4] -40.2% | [17] -50.3%
inactive: [1] 130% | [2] 73.2% | [3] 12.1% | [5] 61.1% | [6] 13.4% | [7] 38.4% | [8] 53.5% | [9] 80.9% | [10] 90.2% | [11] 89.6% | [12] 83.8% | [13] 19.9% | [14] 71.9% | [15] 13.4% | [16] 94.3% | [19] 63.1% | [20] 34.7%

CCS(=O)(=O)Nc1ccc(C(=O)CC2(O)C(=O)Nc3ccccc32)cc1 (stereo unspecified)
inactive: [1] 113% | [2] 91.8% | [3] 97.4% | [4] 67.7% | [5] 122% | [6] 95.3% | [7] 82.6% | [8] 103% | [9] 99.7% | [10] 102% | [11] 99.2% | [12] 101% | [13] 101% | [14] 102% | [15] 108% | [16] 105% | [17] 90% | [19] 104% | [20] 96.7%

CC(C)(C)OC(=O)NCc1ccc(CNc2c([N+](=O)[O-])cnc3ccccc23)cc1
inactive: [1] 29.7% | [2] 44.2% | [3] 75.9% | [4] 50.3% | [5] 80.4% | [6] 61.1% | [7] 67.1% | [8] 36.2% | [9] 59.8% | [10] 34.4% | [11] 37.1% | [12] 43.6% | [13] 63.4% | [14] 93.6% | [15] 54.8% | [16] 68% | [17] 76.5% | [19] 76.9% | [20] 38.2%

CC1=C(SCC(=O)OCCCCCC(C)C)C(=O)c2ccccc2C1=O
inactive: [1] 99.1% | [2] 82.5% | [3] 83% | [4] 62.9% | [5] 133% | [6] 85.7% | [7] 80.3% | [8] 107% | [9] 91.3% | [10] 79.4% | [11] 83.7% | [12] 61% | [13] 92.1% | [14] 113% | [15] 70.1% | [16] 104% | [17] 79.8% | [18] 74% | [19] 91.8% | [20] 100%
